ALOX12 inh: blocks human arachidonate 12S-lipoxygenase. P18054. purified 12hLO, xylenol orange hydroperoxide absorbance. Potency, µM (series often up to 108 µM), inactives show at the top dose activity change, negative = inhibition, hits mostly inhibitors. 580,000 compounds, 1.1% hits; further: on the % scale 0 is the no-effect control and ±100 the full control effect
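Hydroperoxide product was detected by ferrous iron/xylenol orange as the 573 to 405 nm absorbance ratio. Arachidonic acid at 40 uM (final) was turned over for 30 min at room temperature by 150 nM human 12hLO, pH 7.0 Hepes buffer, after 15 min compound preincubation.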
G9a block: inhibitors of human histone lysine methyltransferase G9a | G9a H3K9 monomethylation, AlphaScreen, 2 h | Q96KQ7 | Potency, µM (highest dose often 102 µM), inactives show top-dose activity, negative = inhibition, hits mostly inhibitors | 350,000 compounds, 8.8% hits; further: on the % scale 0 is the no-effect control and ±100 the full control effect; nearly all actives have a fitted effect of over 75% in size
Target sequence (Q96KQ7 913-1193 limits assumed): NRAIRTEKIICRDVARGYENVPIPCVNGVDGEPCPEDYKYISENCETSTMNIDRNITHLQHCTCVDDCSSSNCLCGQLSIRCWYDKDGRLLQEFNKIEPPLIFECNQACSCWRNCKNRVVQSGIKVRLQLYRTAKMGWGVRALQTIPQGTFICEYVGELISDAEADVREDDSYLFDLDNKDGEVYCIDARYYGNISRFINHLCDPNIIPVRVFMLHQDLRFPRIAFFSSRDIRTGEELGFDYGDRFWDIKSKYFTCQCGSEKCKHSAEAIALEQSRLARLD
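Quantitative HTS format: methyltransferase activity on a biotin-tagged H3K9 peptide is measured by AlphaScreen, using a rabbit anti-monomethyl-H3K9 antibody with streptavidin donor and anti-IgG acceptor beads. Final levels are 20 nM enzyme, 500 nM peptide, 20 uM SAM; 2 h RT.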
Sfp PPTase inh: inhibitors of Bacillus subtilis Sfp phosphopantetheinyl transferase; Q9F4F7; Biochemical Sfp PPTase activity, qHTS; Potency, µM, inactives show largest response in the series, negative = inhibition, most hits filed as inhibitors; 310,000 compounds, 3.5% hits; AID 1490;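 further: the enzyme is Sfp with the accession as filed and its product quenches rhodamine fluorescence; 0% = enzyme reaction without inhibitor and -100% = no enzyme wells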
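Reaction rates are the 30-min fluorescence difference (ex 525, em 598 nm) in wells containing 15 nM Sfp, 5 uM rhodamine-CoA and 12.5 uM BHQ-2-YbbR at pH 7.6 with 10 mM MgCl2.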
VDR inhibitor: inhibitors of human vitamin D receptor. 400,000 compounds, 0.93% hits. Potency, µM, for the others: max response, negative = inhibition, hits mostly inhibitors. AID 504847. VDR-SRC2-3 peptide fluorescence polarization, 2 h; further: on the % scale 0 is the no-effect control and ±100 the full control effect
Target sequence (P11473 whole entry, looked up): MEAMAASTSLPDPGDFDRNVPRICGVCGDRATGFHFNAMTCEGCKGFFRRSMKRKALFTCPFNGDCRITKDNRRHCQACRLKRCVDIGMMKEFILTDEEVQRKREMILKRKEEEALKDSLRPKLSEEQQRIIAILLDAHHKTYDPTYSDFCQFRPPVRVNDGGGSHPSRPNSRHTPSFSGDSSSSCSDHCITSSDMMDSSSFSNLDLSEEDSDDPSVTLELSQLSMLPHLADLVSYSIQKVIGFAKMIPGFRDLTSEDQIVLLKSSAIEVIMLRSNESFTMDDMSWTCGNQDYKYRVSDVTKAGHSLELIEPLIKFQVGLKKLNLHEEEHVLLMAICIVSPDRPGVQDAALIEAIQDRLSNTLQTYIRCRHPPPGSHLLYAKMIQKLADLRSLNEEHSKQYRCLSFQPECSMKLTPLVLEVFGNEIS
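Two reagent solutions held at 4 deg C in the dark were dispensed, compounds pinned at 23 nl, and the mixture incubated 2 h at room temperature. Read-out: fluorescence polarization of VDR–SRC2-3 peptide binding.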
GRP78 ERSR act: induces the endoplasmic reticulum stress response in human glioma cells. 420,000 compounds, 0.02% hits. U87-MG GRP78 promoter luciferase reporter, 16 h. AID 602332. Potency, µM, inactives show top-dose activation, actives largely listed as activators; further: series mostly up to about 76 µM; % of control where 0% means no effect; nearly all actives have a fitted effect of over 35% in size
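Stably transfected U87-MG glioma cells carrying a GRP78-based luciferase sensor; 16 h compound incubation. Luminescence end-point read 10 min after Bright-Glo addition at room temperature.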
Starred values were filed as active, the others as inactive; ? = inconclusive; nt = no result shown; ! = repeats disagree; [ ] = dose if it differs, or a comment. This is one part of a sample in which hits are shown more often than they occur. The call rests on the fitted dose curve; in most records, active means well fitted curve in the direction sought with a large enough effect; inconclusive means small, poorly fitted or top-dose-only effect, or another doubt; inactive means no such curve, though single readings can be large; an effect the other way counts as inactive or inconclusive. Potency means the concentration at half of the fitted maximal effect.

SMILES | ALOX12 inh | G9a block | Sfp PPTase inh | VDR inhibitor | GRP78 ERSR act
CC(C)Cn1c(Oc2ccc(Cl)cc2)nc2c1c(=O)n(C)c(=O)n2C | -24% | nt | nt | nt | nt
O=C1c2ccccc2C2=Nc3ccccc3SC(c3cccc(F)c3)C12 (stereo not drawn) | -20% | ? | 10% | -1% | -5%
CC(C)(C)c1ccc(/C=N/NC(=S)NC2CCCCC2)cc1 | 28µM* | -11%[59 µM] | 7% | -8% | 19%
Cc1ncsc1C(=O)NCc1ccc(N2CCOCC2)nc1 | -18% | nt | nt | nt | nt
CCOC(=O)c1c(NC(=O)C2C3C=CC(C3)C2C(=O)O)sc2c1CCCC2 (stereo not drawn) | -4% | -43% | 14% | -9% | -2%
CC(=O)Nc1ccc2oc(-c3ccc(C)cc3)cc(=O)c2c1 | -6% | nt | nt | nt | nt
Cc1cc(NC(=O)c2nccnc2N)ccc1Br | 61% | nt | nt | nt | nt
O=C(O)/C(=C/c1ccc(Cl)c([N+](=O)[O-])c1)c1ccc(S(=O)(=O)N2CCCCC2)s1 | 25µM* | nt | nt | ? | 2%
O=C(CN1C(=O)S/C(=C\c2cccc(Cl)c2)C1=O)NC1C=CS(=O)(=O)C1 (stereo not drawn) | -21% | 1% | 6% | 1% | -2%
Cc1ccc2c(=O)c(-c3nc(-c4ccc(Cl)cc4)no3)cn(CC(=O)NCc3ccco3)c2n1 | 20µM* | nt | nt | nt | nt
CC(C)c1ccc(OCCCCN2CCCCC2)cc1 | 0% | -12% | -29% | 10% | -5%
N#C/C(=C\c1cccc(Br)c1)C(=O)N1CCCCC1 | -22% | ? | -1% | 50µM* | -12%
Cc1cccc(NC(=O)CSc2cn[nH]n2)c1 | -7% | 40µM* | 17% | -12% | -6%
Cc1cc(O)c(C(=O)/C=C/c2cccc([N+](=O)[O-])c2)c(=O)o1 | ? | 13µM* | 6% | -17% | -3%
CC1CCN(c2oc(-c3cccs3)nc2S(=O)(=O)c2ccc(Cl)cc2)CC1 | -23% | 7.9µM* | nt | ? | 0%
Cc1ccccc1-n1c(C)n[nH]c1=S | ? | 22µM* | 79µM* | -15% | -1%
Fc1cccc(CSc2nnc3c(n2)[nH]c2ccccc23)c1 | -16% | 24%[59 µM] | 17% | -1% | 0%
Cc1cc(C)cc(NC(=O)CSc2oc(-c3ccco3)nc2S(=O)(=O)c2ccccc2)c1 | -26% | -24%[59 µM] | nt | 8% | -2%
Cc1c(C(=O)N2CCCCC2)sc2nc(-c3ccc(F)cc3)cn12 | 35% | nt | nt | nt | nt
COc1ccccc1OCCOc1ccc(/C=C2\C(=N)N3N=C(S(C)(=O)=O)SC3=NC2=O)cc1 | ? | 3%[2.33 µM] | -6% | 79µM* | -3%
CCC(CO)Oc1cc(NC(=O)c2ccccc2F)c2ncn(C(C)C)c2c1 (stereo not drawn) | 28µM* | nt | nt | 13% | -3%
CCN(CC)C(=O)Oc1ccc2c(c1)O/C(=C\c1ccco1)C2=O | ? | 25µM* | ? | 14% | 6%
O=C(O)CC1C(=O)NCCN1Cc1ccc(F)cc1Cl (stereo not drawn) | 19% | nt | nt | nt | nt
N#Cc1cccc(CN2CCOC[C@H]2c2ncc(-c3ccc(Cl)cc3)[nH]2)c1 | -7%[176 µM] | nt | nt | nt | nt
CN(C)C1C(=O)C(C(N)=O)=C(O)[C@@]2(O)C(=O)C3=C(O)c4c(O)ccc(Cl)c4[C@@H](O)C3C[C@@H]12 (stereo partly drawn) | nt | 35µM* | nt | nt | nt
SMILES | ALOX12 inh | G9a block | Sfp PPTase inh | VDR inhibitor | GRP78 ERSR act
Cn1cc(CN(Cc2ccccn2)C[C@@H]2CCC(=O)N2)c(-c2ccccc2F)n1 | 5% | -37% | 79µM* | 22% | -3%
O=C(CC1OCC2CCCN2C1=O)Nc1ccc([N+](=O)[O-])cc1 (stereo not drawn) | -22% | 8.9µM* | 0% | -4% | -5%
COC(=O)c1ccc(CNC(=O)c2cccc(I)c2)cc1 | 28% | nt | nt | nt | nt
COCCOC1CN(C2CCN(C(=O)c3nn(C)c4ccccc34)CC2)C12CCCCC2 (stereo not drawn) | 12% | nt | nt | nt | nt
CCOc1ccccc1N1CCN(Cc2cc3c(cc2[N+](=O)[O-])OCO3)CC1 | -13% | 71µM* | -19% | 0% | -2%
O=c1[nH]c(CSc2ccccn2)nc2ccccc12 | 2% | 29% | 13% | 0% | -5%
Cc1cc(N2CCCC2)ccc1NC(=O)CN1C(=O)NC2(CCCCC2)C1=O | -11% | 3.5µM* | nt | 1% | -5%
CC1(C)CC(=O)c2sc(NS(=O)(=O)Cc3ccccc3)nc2C1 | ? | 11µM* | 2% | ? | 9%
CCOc1cc(N2CCOCC2)c(OCC)cc1NC(=O)CC12CC3CC(CC(C3)C1)C2 | ? | 13µM* | -3% | -9% | 1%
CCCCn1c(=O)[nH]c(=O)c2c1nc(CCC(=O)Nc1ccc(C)cc1)n2CC(C)C | -24% | nt | nt | nt | nt
CCN(CC)CCNC(=O)c1nc2ccccc2c(=O)[nH]1 | -6% | nt | nt | nt | nt
NS(=O)(=O)c1cccc(NC(=O)CN2CCN(Cc3ccc4c(c3)OCO4)CC2)c1 | 15% | -9%[59 µM] | 5% | -12% | -6%
O=C(/C=C/c1ccc(Br)o1)Nc1nccs1 | -3% | 45µM* | ? | -9% | 3%
Cc1ccc2[nH]c(C)cc(=O)c2c1 | nt | 25%[135 µM] | -2% | -3% | 45µM*
CC(C)C(C(=O)O)N1C(=O)/C(=C/c2cccn2C)SC1=S (stereo not drawn) | -29% | -16%[59 µM] | -4% | 2% | 0%
CCOC(=O)COc1ccc(F)cc1C(=O)c1ccn2nc(-c3ccc(OC)cc3)cc2n1 | -11% | nt | nt | nt | nt
COc1ccc(-c2ccc3c(N)c(C(=O)c4ccc(OC)c(OC)c4)sc3n2)cc1 | ? | 2.8µM* | -16% | 23% | -1%
O=C(Nc1cccc(Cl)c1N1CCCC1)c1ccc([N+](=O)[O-])o1 | 3% | 10µM* | 0% | -12% | -2%
S=c1nccc(-c2ccccc2)[nH]1 | 13µM* | nt | nt | nt | nt
Cc1ccccc1C(=O)NNC(=S)NC(=O)c1cccs1 | -25% | ? | 10% | -4% | -3%
Cc1ccc2nc(CO[C@H]3CN(Cc4ccc(C(=O)O)cc4)C[C@H]3F)[nH]c2c1 | 4%[176 µM] | nt | nt | nt | nt
Cc1c(Cl)cnc(NC(=O)COC(=O)C(NC(=O)c2ccco2)C(C)C)c1Cl (stereo not drawn) | ? | ? | -21% | 8% | -3%
COc1cccc(Nc2ncnc3sccc23)c1 | -3% | -8% | -11% | 9% | 0%
O=c1[nH]c(=O)c2nc3c4ccccc4c4ccccc4c3nc2[nH]1 | -4% | 40µM* | ? | -24% | -3%
O=C(CSc1nc2sc3c(c2c(=O)n1-c1ccccc1)CCCC3)N/N=C/c1ccccc1C(=O)O | nt | 79µM* | 30% | 13% | 1%
Cc1ccsc1C1CC(=O)Nc2ccccc2S1 (stereo not drawn) | 492% | -5% | 6% | 4% | 0%
COc1ccccc1CNc1ncnc2cc(OC)c(OC)cc12 | ? | 32µM* | 7% | 12% | -1%
